HEK cytotox – kills HEK 293 cells. Potency, µM (titrated, usually from 115 µM), for the others: top-dose activity change, negative = cytotoxicity, most hits filed as inhibitors. 94,000 tested, 6.6% active. HEK 293 viability, ATP luminescence (CellTiter-Glo), 48-72 h; further: nearly all actives have a fitted effect of over 60% in size
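ATP-coupled CellTiter-Glo luminescence served as viability read-out, recorded 10 min after reagent addition at room temperature. HEK 293 cells, 250 cells/well, had been incubated with pintool-transferred compound for 48 or 72 hr at 37 degree Celsius.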
3T3 cytotox – NIH 3T3 cell cytotoxicity; NIH 3T3 viability, CellTiter-Glo ATP luminescence, 48-72 h; Potency, µM (top dose mostly 96.7 µM), without a hit: top-dose activity change, negative = cytotoxicity, hits mostly inhibitors; 94,000 tested, 4.3% active; further: nearly all actives have a fitted effect of over 55% in size
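First NIH 3T3 cells are plated at 400 cells/well; next compound is pinned in; then plates incubate 48 or 72 hr at 37 °C; finally CellTiter-Glo is added and luminescence read after 10 min.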
NPR1 antag – human Npr1 receptor antagonism; P16066; 76,000 tested, 1.6% active; HEK293 hNpr1 GloSensor cGMP, ANP-stimulated luminescence; AID 1347048; Potency, µM (doses to about 46.3 µM), for the others: at the highest dose activity change, negative = inhibition, actives largely listed as inhibitors; calls by dose curve; further: nearly all actives have a fitted effect of over 60% in size
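Compound pre-incubated 30 min at room temperature on GloSensor-loaded HEK293 cells stably carrying hNpr1 and the pGS-40F cGMP biosensor. Stimulation uses hNppA at 0.1 nM final; luminescence is taken at baseline and 20 min post-agonist.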
Luciferase inh – blocks purified firefly luciferase enzyme activity. P08659. purified P. pyralis luciferase, luminescence, biochemical. Potency, µM (titrated, usually from 115 µM), usual class: inhibitors. 76,000 tested, 2.5% active. AID 1347043; further: nearly all actives have a fitted effect of over 65% in size
Target sequence (P08659 whole entry, looked up): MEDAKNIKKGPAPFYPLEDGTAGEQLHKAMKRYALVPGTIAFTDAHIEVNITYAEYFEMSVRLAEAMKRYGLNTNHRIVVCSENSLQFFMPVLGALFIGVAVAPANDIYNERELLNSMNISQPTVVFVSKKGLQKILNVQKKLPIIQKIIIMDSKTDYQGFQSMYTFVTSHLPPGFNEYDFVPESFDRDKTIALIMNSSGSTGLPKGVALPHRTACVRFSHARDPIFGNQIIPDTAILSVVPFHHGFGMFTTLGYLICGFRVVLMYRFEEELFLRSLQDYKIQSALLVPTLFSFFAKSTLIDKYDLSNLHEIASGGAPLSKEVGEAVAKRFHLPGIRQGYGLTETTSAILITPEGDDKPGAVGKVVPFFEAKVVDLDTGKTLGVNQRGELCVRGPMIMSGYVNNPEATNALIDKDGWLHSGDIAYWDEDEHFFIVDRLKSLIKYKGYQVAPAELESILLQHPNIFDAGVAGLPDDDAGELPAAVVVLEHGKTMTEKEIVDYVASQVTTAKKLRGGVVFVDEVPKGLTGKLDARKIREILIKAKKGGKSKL
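Purified P. pyralis luciferase (10nM final) in 50mM Tris acetate pH 7.5, 10mM Mg acetate, 0.01% Tween-20, 0.05% BSA with 10uM D-luciferin and 10uM ATP. Compounds titrated qHTS. Luminescence imaged on CCD.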
The depositor's hits bear a star; i = inactive; ? = inconclusive; nt = no result shown; [ ] = another dose, or the depositor's remark. Most compounds without a hit are left out; they make up all but 11% or so of the library. Unless noted, the call rests on the fitted dose curve; in most records, active means well fitted curve in the direction sought with a large enough effect; inconclusive means small, poorly fitted or top-dose-only effect, or another doubt; inactive means no such curve, though single readings can be large; an effect the other way counts as inactive or inconclusive. On the % scale 0 is the no-effect control and ±100 the full control effect; potency means the concentration at half of the fitted maximal effect.

SMILES	HEK cytotox	3T3 cytotox	NPR1 antag	Luciferase inh
CN(C)Cc1ccc2c(c1)c(OC(C)(C)C(=O)NC1CC1)nn2Cc1ccccc1	-23%[172 µM]	?	4%[70.6 µM]	i
c1ccc(CN2CCNc3cc(-c4ccncc4)ncc3C2)cc1	?	-19%[138 µM]	2%[70.6 µM]	?
CC(C)N1CCN(C(=O)c2csc(N3CCN(c4cccc(Cl)c4)CC3)n2)CC1	?	?	-25%	i
CC(C)n1cc(C(=O)NCc2cccnc2Oc2ccc(F)cc2F)cn1	?	?	4%	i
CCN(Cc1ccncc1)C(=O)c1c(OCC2CC2)cc(=O)n2c1CCCCC2	1%	-14%	5%	i
O=C(c1cccc(Cl)c1)N1CCC2(CC1)Cc1ccccc1NC2=O	?	?	22%	i
CN(Cc1ccccc1)C(=O)C[C@@H]1c2nc(NC(=O)c3ccc(F)cc3)sc2C[C@@H]2[C@](C)(CO)[C@H](O)CC[C@]21C	?	25µM*	-10%	i
O=C(Cc1ccc(N(Cc2ccccc2)C(=O)c2ccco2)cc1)Nc1ccccc1	35µM*	?	-15%	?
CC(=O)N1CCN(C(=O)c2nc3sccn3c2-c2ccncc2)CC1	-7%[172 µM]	-14%[138 µM]	nt	nt
O=C(NCc1ccc(F)cc1)N1CC(Oc2ccc(-c3noc(-c4ccccc4)n3)cc2)C1	?	?	14µM*	?
O=[N+]([O-])c1cccc(-c2noc([C@@H]3C[C@@H](O)CN3Cc3cccs3)n2)c1	?	?	4%[70.6 µM]	?
COc1ccccc1Nc1ncc2c(n1)CN(C(=O)c1cccc(O)c1)CCN2	100µM*	-3%[138 µM]	-26%[70.6 µM]	i
CC1CCN(C(=O)CCC2(Cc3ccc4ccccc4c3)CCC(=O)N2)CC1 (centres undefined)	14%	i	4%	i
Cc1ccc(-c2nnc3ccc(N4CCCC4)nn23)nc1	-18%[230 µM]	?	6%[70.6 µM]	i
COc1ccc(OC)c(CN2CCNc3cc(-c4ccccc4)ncc3C2)c1	112µM*	?	-6%[70.6 µM]	40µM*
COc1ccc(-c2cc(N3CCCC(NC(=O)c4ccc(C)nc4)C3)n[nH]2)cc1 (centres undefined)	-63%	?	-24%	35µM*
C[S+](=O)([O-])N1CC2(CCN(Cc3c[nH]c4ccccc34)CC2)Cc2ccccc21	45µM*	25µM*	nt	nt
CCC1Oc2ccc(NC(=O)C3CCCC3)cc2CN(Cc2ccc(F)cc2Cl)C1=O (centres undefined)	?	?	-20%	i
CCc1ccc(NC(=O)Cn2c(=O)c(-c3noc(CC)n3)c3n(c2=O)CCCC3)cc1	?	?	1%	i
CC(C)(CC(=O)O)CC(=O)N1Cc2[nH]cnc2C[C@H]1c1nc(-c2ccc3ccccc3c2)no1	i	i	0%	i
O=C(NC1CCN(Cc2cccc(-c3ccc(F)c(F)c3)c2)CC1)c1ccccc1F	79µM*	?	nt	nt
COc1cccc(CCC(=O)N2CCC(Cc3nc(-c4ccccc4)no3)CC2)c1	?	?	?	i
O=C(Nc1nccs1)[C@@H]1C[C@@H](c2cccc(C(F)(F)F)c2)N(CC2CCOCC2)C1	?	79µM*	-20%[70.6 µM]	i
COc1ccc2cc1Nc1ccc(cc1)C[C@H](NCC1CC1)C(=O)N(C)[C@@H](C(=O)Nc1ccccc1)C2	?	-28%	1%	i
O=C(COc1ccc(Cl)cc1Cl)N1CCCCC1c1ccccn1 (centres undefined)	45µM*	?	?	?
COc1ccc(CNc2ncnc3c2CN(C2CCC2)C(=O)CN3C)cc1	-21%	-30%	0%	i
O=C1NC(=NC2CCCCC2)C2(CCN(Cc3cccnc3)C2)N1c1cc(F)cc(F)c1 (centres undefined)	-11%	35µM*	nt	nt
CCOc1cccc(CNC(=O)CCC2CCCN(S(=O)(=O)c3ccc(C)cc3)C2)c1 (centres undefined)	?	?	0%	i
COc1ccccc1CN1CCNc2cc(-c3ccnc(C)c3)ncc2C1	89µM*	?	-4%[70.6 µM]	71µM*
O=C(NCC(F)F)c1cc(-c2cccc(C(F)(F)F)c2)c2cccn2n1	35µM*	?	nt	nt
